Bioassay records as filed in PubChem BioAssay.
Shown are actives, neighbours in structure and some others; about 32% of the full set was active somewhere.
CYP2C19 inh = blocks human cytochrome P450 2C19; P33261; CYP2C19 Supersomes, luciferin-H EGE luminescence, 30 min; inhibition, % at 5 µM; hit rate 21% among 96,000; AID 778;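 active = CYP2C19 inhibition above a set limit at 5 µM in the primary screen, cut at about 50% in these data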;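 note: plate controls were negative control wells for no effect and 2.5 mM tranylcypromine positive control for full effect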
CYP2C9 activ = increases human cytochrome P450 2C9 activity; P11712; recombinant CYP2C9, luciferin-H conversion, luminescence; active compounds read high; factor 1 = untreated enzyme, 0 = blocked; activation factor at 5 µM; hit rate 1.4% among 96,000; AID 1024;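 active = activation factor of 2 or more for CYP2C9 at a 5 µM dose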;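 note: 0 = sulfaphenazole-blocked wells and 1 = vehicle-only wells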
Target sequence (P11712 whole entry, looked up): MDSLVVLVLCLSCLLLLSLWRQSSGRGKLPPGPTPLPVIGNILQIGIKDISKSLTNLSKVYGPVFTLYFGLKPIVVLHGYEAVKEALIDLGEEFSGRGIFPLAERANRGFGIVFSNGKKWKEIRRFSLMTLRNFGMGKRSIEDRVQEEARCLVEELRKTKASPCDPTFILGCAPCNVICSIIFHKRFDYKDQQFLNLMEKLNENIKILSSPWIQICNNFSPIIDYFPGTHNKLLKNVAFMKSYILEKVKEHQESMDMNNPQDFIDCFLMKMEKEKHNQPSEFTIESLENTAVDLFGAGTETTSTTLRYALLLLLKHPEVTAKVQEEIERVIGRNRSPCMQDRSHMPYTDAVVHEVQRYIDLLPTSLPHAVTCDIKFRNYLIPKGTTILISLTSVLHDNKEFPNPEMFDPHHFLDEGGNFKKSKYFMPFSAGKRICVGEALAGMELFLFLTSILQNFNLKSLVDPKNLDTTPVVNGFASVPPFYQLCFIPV
PostGolgi yeast = growth inhibition of a yeast mutant, post-Golgi transport screen | post-Golgi transport phenotypic cell assay | inhibition, % at 10 µM | hit rate 0.9% among 98,000;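 note: yeast cells grown in 1536-well plates; yeast grown about 18 h at 30C before absorbance read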
PostGolgi ctrl = growth of the yeast control strain, post-Golgi counter-screen; efflux-deficient yeast background strain, growth absorbance A615, 16 h; inhibition, % at 10 µM; hit rate 5% among 98,000
CYP2C19 activ = increases human CYP2C19 enzyme activity; P33261; recombinant CYP2C19, luciferin-H EGE luminescence; active compounds read high; 0 = fully inhibited enzyme, 1 = untreated enzyme; activation factor at 5 µM; 96,000 tested, under 10 active;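 active = activation factor of at least 2 at 5 µM in the primary screen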;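 note: 0 = wells with 2.5 mM tranylcypromine and 1 = vehicle-only wells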
CYP2C9 inhib = blocks human cytochrome P450 2C9. P11712. CYP2C9 Supersomes, luciferin-H conversion, luminescence. inhibition, % at 5 µM. hit rate 20% among 96,000;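 active = blocking of liver enzyme CYP2C9 beyond about 50% at 5 µM, limit read from the data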
The depositor's hits bear a star. Cut-off read from the data, not from the text of the source, unless noted: active = inhibition above about 30%; inactive = the rest.

SMILES | CYP2C19 inh | CYP2C9 activ | PostGolgi yeast | PostGolgi ctrl | CYP2C19 activ | CYP2C9 inhib
N#Cc1ccc(-c2ccc(Cl)cc2)nc1SCC(=O)c1cccc(Cl)c1 | 3 | 0.9 | -2 | 8 | 1 | 12
COc1cccc(C2/C(=C(\O)c3ccc4c(c3)OCO4)C(=O)C(=O)N2CCN(C)C)c1OC (centres undefined) | 20 | 0.9 | 4 | 5 | 0.8 | 8
COc1ccc(C(=O)Cn2nnc(-c3ccccc3NC(=O)C3CC3)n2)cc1 | -4 | 1 | -2 | 1 | 1 | 4
Cc1cccc(NC(=O)CCCCCN2C(=O)c3ccccc3C2=O)n1 | 24 | 0.2 | -6 | -2 | 0.8 | 79*
CCOC(=O)c1cc(CC)sc1N | 43 | 0.7 | 0 | 30* | 0.6 | 26
Cc1ccc(NC(=O)N2CCOCC2)c(C)c1 | 4 | 1 | 3 | 6 | 1 | 1
NC(=O)c1ccccc1NC(=O)/C=C/C(=O)O | 7 | 1 | 10 | -13 | 0.9 | 2
N#C/C(C(=O)c1ccccc1)=C1/CCCCCN1 | 39 | 1 | -4 | -1 | 0.6 | -4
Cc1nc2ccccc2c(=O)n1/N=C/c1ccc(O)cc1 | 19 | 1.1 | 17 | 2 | 0.8 | -14
CCCCn1c(SCC(=O)Nc2nccs2)nc2ccccc2c1=O | 8 | 0.8 | 2 | 13 | 0.9 | 18
CN(C)C=Nc1ncc2c([nH]c3ccccc32)c1C#N | 63* | 0.5 | -2 | 4 | 0.4 | 50
CCCn1c(N2CCC(Cc3ccccc3)CC2)nc2c1c(=O)[nH]c(=O)n2C | 83* | 0.4 | 9 | 52* | 0.2 | 57*
COc1ccc2c(c1)SCCC2=O | 34 | 0.7 | 1 | 1 | 0.7 | 31
O=C(NC1=NCCS1)c1ccc(Br)s1 | -4 | 1 | -10 | 4 | 1 | -1
COc1ccc(-n2nc3c(c2NC(=O)c2c(-c4ccccc4Cl)noc2C)CS(=O)(=O)C3)cc1 | 50 | 0.2 | -6 | 0 | 0.5 | 82*
COc1ccc(C2=NOC(C(=O)Nc3cccnc3)C2)cc1 (centres undefined) | 18 | 0.8 | 5 | 4 | 0.8 | 16
O=C(CSc1ccc2nnc(-c3ccncc3)n2n1)Nc1ccc2c(c1)OCCO2 | 6 | 0.4 | -4 | 16 | 0.9 | 56*
CC(OC(=O)c1nn(C)c(=O)c2ccccc12)C(=O)NCc1ccc2c(c1)OCO2 (centres undefined) | 38 | 0.2 | -2 | 8 | 0.6 | 78*
CCOC(=O)C1CCN(C(=O)Nc2ccc3nc(C)c(C)nc3c2)CC1 | 2 | 1 | 9 | 2 | 1 | 1
CC(C)n1c2ccccc2c2nc3ccccc3nc21 | 4 | 0.9 | 1 | 46* | 1 | 15
N#Cc1ccccc1NC(=O)CC1CCCCC1 | 58* | 1 | 2 | 9 | 0.4 | 0
O=C(O)CC(NC(=S)NCc1ccccc1)C(=O)O (centres undefined) | 8 | 0.4 | 1 | -9 | 0.9 | 62*
CCOC(=O)COc1ccc(S(=O)(=O)NCc2ccncc2)cc1 | 98* | 0.3 | 2 | 12 | 0 | 67*
O=C1N=C2SCCN2/C1=C\c1ccccc1Cl | -8 | 1 | 2 | 26 | 1.1 | -2
CC(C)CCn1c(Sc2nc3ccccc3s2)nc2c1c(=O)[nH]c(=O)n2C | 13 | 0.7 | -6 | 33* | 0.9 | 35
SMILES | CYP2C19 inh | CYP2C9 activ | PostGolgi yeast | PostGolgi ctrl | CYP2C19 activ | CYP2C9 inhib
CCCn1c(N2CCN(Cc3cccc(C)c3)CC2)nc2c1c(=O)[nH]c(=O)n2C | 90* | 1 | 6 | -1 | 0.1 | -3
Cc1cc(C(=O)Nc2ccccc2C(F)(F)F)no1 | -6 | 1 | 9 | 2 | 1.1 | 2
COc1ccc(S(=O)(=O)N2CCN(C)CC2)cc1Br | 28 | 1.8 | 1 | 0 | 0.7 | -78
Cn1c(C(=O)NC2CCCCC2)cc2sccc21 | 55* | 0.8 | 13 | 5 | 0.4 | 18
CC(C)CCn1c(CN2CCN(Cc3ccccc3)CC2)nc2c1c(=O)[nH]c(=O)n2C | 14 | 0.8 | 2 | -1 | 0.9 | 25
Cc1ccc(C(=O)c2nocc2C(=O)c2cccs2)cc1 | 62* | 0.3 | -12 | 16 | 0.4 | 69*
O=C(Nc1ccc2c(c1)C(=O)N(CC1CCCO1)C2=O)c1ccc(Cl)c(Cl)c1 (centres undefined) | -27 | 0.7 | -5 | 10 | 1.3 | 26
c1ccc2c(c1)OCC(c1csc3ncnc(N4CCOCC4)c13)O2 (centres undefined) | 78* | 0.5 | 5 | 3 | 0.2 | 50*
